The source made the active and inactive calls. Rule for the calls: active = hit-call score of the fitted dose curve at least 0.9, where 1 is the maximum; inactive = score below 0.9.
How the values were obtained:
[1] = read-out: Transforming growth factor beta 1 (TGFb1), TGFB1 (gene 7040); test: BSK_KF3CT_TGFb1: BioMAP Diversity Plus: KF3CT Assay for Transforming growth factor beta 1 (TGFb1) Biomarker Activity (AID 2283072); conditions: primary human keratinocytes with fibroblasts; actives raise or lower the signal
Summary of the method: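 Signal changes in either direction, relative to DMSO, define activity here. TGF-b1 is read by ELISA from a human keratinocyte-fibroblast co-culture 24 h post-dose.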

[2] = read-out: C-C motif chemokine 2 (Homo sapiens) (UniProt P13500); test: BSK_KF3CT_MCP1: BioMAP Diversity Plus: KF3CT Assay for Monocyte Chemoattractant Protein 1 (MCP1/CCL2) Biomarker Activity (AID 2283073); conditions: primary human keratinocytes with fibroblasts; actives raise or lower the signal
Summary of the method: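 ELISA readout of MCP-1 after 24 h chemical dosing of a human skin primary co-culture of keratinocytes and foreskin fibroblasts. Activity was fitted in both directions against DMSO.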

[3] = read-out: Matrix Metallopeptidase 9 (MMP9), MMP9 (gene 4318); test: BSK_KF3CT_MMP9: BioMAP Diversity Plus: KF3CT Assay for Matrix Metallopeptidase 9 (MMP9) Biomarker Activity (AID 2283074); conditions: primary human keratinocytes with fibroblasts; actives raise or lower the signal
Summary of the method: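 Human keratinocyte and foreskin fibroblast co-culture exposed to chemicals for 24 h; MMP9 biomarker measured by ELISA, bidirectional fitting relative to DMSO; cytotoxicity tracked by SRB total protein staining in parallel cultures.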

[4] = read-out: urokinase plasminogen activator (uPA), PLAU (gene 5328); test: BSK_KF3CT_uPA: BioMAP Diversity Plus: KF3CT Assay for urokinase plasminogen activator (uPA) Biomarker Activity (AID 2283075); conditions: primary human keratinocytes with fibroblasts; actives raise or lower the signal
Summary of the method: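 Primary human keratinocyte/foreskin fibroblast co-culture exposed to chemical; uPA measured by ELISA at 24 h. Bidirectional fit versus DMSO, with parallel SRB total-protein staining for cytotoxicity.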

[5] = read-out: CD40, CD40 (gene 958); test: BSK_LPS_CD40: BioMAP Diversity Plus: LPS Assay for CD40 Biomarker Activity (AID 2283076); conditions: primary human HUVEC with PBMC; actives raise or lower the signal
Summary of the method: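 Cells were dosed, incubated 24 h, then assayed for CD40 by ELISA. Gain or loss of signal was analysed relative to DMSO controls. The culture paired human umbilical vein endothelium with peripheral blood mononuclear cells.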

[6] = read-out: E-selectin (Homo sapiens) (UniProt P16581); test: BSK_LPS_Eselectin: BioMAP Diversity Plus: LPS Assay for Eselectin Biomarker Activity (AID 2283077); conditions: primary human HUVEC with PBMC; actives raise or lower the signal
Summary of the method: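 Primary human vascular co-culture (endothelium plus PBMC) was dosed with chemical, then E-selectin quantified by ELISA at 24 h. Endpoint values derive from bidirectional curve fitting relative to DMSO.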

[7] = read-out: Interleukin-8 (IL8), CXCL8 (gene 3576); test: BSK_LPS_IL8: BioMAP Diversity Plus: LPS Assay for Interleukin-8 (IL8) Biomarker Activity (AID 2283078); conditions: primary human HUVEC with PBMC; actives raise or lower the signal
Summary of the method: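 Readout is IL-8 by ELISA, taken 24 h after compounds were added to LPS-stimulated endothelial/PBMC co-cultures. Both increases and decreases relative to DMSO control were scored through bidirectional fitting.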

[8] = BSK_LPS_SRB: Viability Assessment in the BioMAP Diversity Plus: LPS Assay (AID 2283079); conditions: primary human HUVEC with PBMC;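 note: total protein by sulforhodamine B absorbance as a cytotoxicity measure; measured one day after compound addition; fitted in both directions against DMSO so loss or gain of signal counts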
Summary of the method: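 Readout is SRB absorbance at 560 nm (0.1% stain, TCA-fixed parallel cultures) as a total-protein cytotoxicity measure. Cells: primary human umbilical vein endothelium plus peripheral blood mononuclear cells, 24 h after chemical exposure; DMSO served as baseline.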

[9] = read-out: Interleukin-1 alpha (IL1a), IL1A (gene 3552); test: BSK_LPS_IL1a: BioMAP Diversity Plus: LPS Assay for Interleukin-1 alpha (IL1a) Biomarker Activity (AID 2283080); conditions: primary human HUVEC with PBMC; actives raise or lower the signal
Summary of the method: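 ELISA read-out of IL-1 alpha from a human primary vascular co-culture (endothelium plus PBMC) under LPS, sampled 24 hours post-dosing. Activity was fitted in both directions relative to DMSO controls.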

[10] = read-out: Monocyte Chemoattractant Protein-1 (MCP1), CCL2 (gene 6347); test: BSK_LPS_MCP1: BioMAP Diversity Plus: LPS Assay for Monocyte Chemoattractant Protein-1 (MCP1) Biomarker Activity (AID 2283081); conditions: primary human HUVEC with PBMC; actives raise or lower the signal;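 for AC50: secreted MCP-1 protein quantified by ELISA in culture supernatant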
Summary of the method: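 Human endothelial–PBMC co-cultures were dosed with chemical, then LPS-driven MCP-1 levels were quantified by ELISA at 24 h. Activity in either direction was fitted versus DMSO negative control.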

[11] = BSK_LPS_PGE2: BioMAP Diversity Plus: LPS Assay for Prostaglandin E2 (PGE2) Biomarker Activity (AID 2283082); conditions: primary human HUVEC with PBMC; actives raise or lower the signal;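 for AC50: secreted prostaglandin E2 measured by ELISA in LPS-stimulated co-culture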
Summary of the method: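 Endpoint derived from bidirectional curve fitting versus DMSO of ELISA-measured PGE2 in LPS-stimulated human primary vascular co-culture (HUVEC with PBMC) harvested at 24 h.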

[12] = read-out: Macrophage colony-stimulating factor (MCSF), CSF1 (gene 1435); test: BSK_LPS_MCSF: BioMAP Diversity Plus: LPS Assay for Macrophage colony-stimulating factor (MCSF) Biomarker Activity (AID 2283083); conditions: primary human HUVEC with PBMC; actives raise or lower the signal
Summary of the method: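 ELISA readout of M-CSF after 24 h compound exposure in a human endothelial/PBMC co-culture. Activity, in either direction, is fitted relative to DMSO vehicle.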

[13] = read-out: Tissue Factor, F3 (gene 2152); test: BSK_LPS_TissueFactor: BioMAP Diversity Plus: LPS Assay for Tissue Factor Biomarker Activity (AID 2283084); conditions: primary human HUVEC with PBMC; actives raise or lower the signal
Summary of the method: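 ELISA signal for cell-surface Tissue Factor (CD142) was read 24 h after compound dosing of an LPS-stimulated human endothelial–PBMC primary co-culture. Gain or loss of signal was scored relative to DMSO.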

[14] = read-out: Tumor necrosis factor (Homo sapiens) (UniProt P01375); test: BSK_LPS_TNFa: BioMAP Diversity Plus: LPS Assay for Tumour Necrosis Factor alpha (TNFa) Biomarker Activity (AID 2283085); conditions: primary human HUVEC with PBMC; actives raise or lower the signal
Summary of the method: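 Primary human vascular co-culture of HUVEC and PBMC; TNFa ELISA 24 h after treatment, analysed as increase or decrease relative to DMSO control.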

[15] = read-out: Vascular cell adhesion molecule 1 (VCAM1), VCAM1 (gene 7412); test: BSK_LPS_VCAM1: BioMAP Diversity Plus: LPS Assay for Vascular cell adhesion molecule 1 (VCAM1) Biomarker Activity (AID 2283086); conditions: primary human HUVEC with PBMC; actives raise or lower the signal
Summary of the method: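 Primary human vascular co-culture (umbilical vein endothelium plus PBMC) stimulated with LPS received chemical; 24 h later VCAM-1 was read by ELISA. Overt cytotoxicity was assessed by sulforhodamine B staining of parallel cultures at the same time point.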

[16] = read-out: CD38, CD38 (gene 952); test: BSK_SAg_CD38: BioMAP Diversity Plus: SAg Assay for CD38 Biomarker Activity (AID 2283087); conditions: primary human HUVEC with PBMC; actives raise or lower the signal
Summary of the method: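 Fluorescence ELISA of cell-surface CD38 served as the read-out, with either increase or decrease fitted against DMSO controls. Cells were a human umbilical vein endothelium plus PBMC co-culture under SEB/TSST-1 stimulation, measured 24 h after dosing.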

[17] = read-out: CD40, CD40 (gene 958); test: BSK_SAg_CD40: BioMAP Diversity Plus: SAg Assay for CD40 Biomarker Activity (AID 2283088); conditions: primary human HUVEC with PBMC; actives raise or lower the signal
Summary of the method: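 Compounds were dosed onto a human primary endothelial–PBMC co-culture, and after 24 h CD40 was quantified by ELISA using a fluorescence signal. Activity in either direction was fitted relative to DMSO.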

[18] = read-out: CD69, CD69 (gene 969); test: BSK_SAg_CD69: BioMAP Diversity Plus: SAg Assay for CD69 Biomarker Activity (AID 2283089); conditions: primary human HUVEC with PBMC; actives raise or lower the signal;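 for AC50: cell surface CD69 protein quantified by ELISA with fluorescence detection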
Summary of the method: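 Primary human vascular co-culture (umbilical vein endothelium with peripheral blood mononuclear cells) exposed to test chemical for 24 h. CD69 levels quantified by fluorescence ELISA; DMSO served as negative control for bidirectional fitting.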

[19] = read-out: Monocyte Chemoattractant Protein-1 (MCP1), CCL2 (gene 6347); test: BSK_SAg_MCP1: BioMAP Diversity Plus: SAg Assay for Monocyte Chemoattractant Protein-1 (MCP1) Biomarker Activity (AID 2283090); conditions: primary human HUVEC with PBMC; actives raise or lower the signal
Summary of the method: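 MCP-1 levels in the endothelial–PBMC SAg co-culture were quantified by ELISA at 24 h post-dosing; both increases and decreases versus DMSO scored. Cytotoxicity monitored by SRB total protein in parallel cultures.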

[20] = read-out: E-selectin (Homo sapiens) (UniProt P16581); test: BSK_SAg_Eselectin: BioMAP Diversity Plus: SAg Assay for Eselectin Biomarker Activity (AID 2283091); conditions: primary human HUVEC with PBMC; actives raise or lower the signal
Summary of the method: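 Co-culture: HUVEC + PBMC. Dose compound; 24 h. ELISA for E-selectin. Bidirectional fit vs DMSO.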

Measured: AC50

Chain of Tumor necrosis factor (Homo sapiens) (P01375 whole entry, looked up): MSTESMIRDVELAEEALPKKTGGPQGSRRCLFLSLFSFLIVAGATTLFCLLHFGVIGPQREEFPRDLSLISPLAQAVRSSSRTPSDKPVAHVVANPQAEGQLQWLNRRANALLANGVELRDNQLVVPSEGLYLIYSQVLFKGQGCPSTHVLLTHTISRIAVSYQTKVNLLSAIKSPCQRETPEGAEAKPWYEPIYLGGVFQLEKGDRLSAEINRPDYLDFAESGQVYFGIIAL
Chain of E-selectin (Homo sapiens) (P16581 whole entry, looked up): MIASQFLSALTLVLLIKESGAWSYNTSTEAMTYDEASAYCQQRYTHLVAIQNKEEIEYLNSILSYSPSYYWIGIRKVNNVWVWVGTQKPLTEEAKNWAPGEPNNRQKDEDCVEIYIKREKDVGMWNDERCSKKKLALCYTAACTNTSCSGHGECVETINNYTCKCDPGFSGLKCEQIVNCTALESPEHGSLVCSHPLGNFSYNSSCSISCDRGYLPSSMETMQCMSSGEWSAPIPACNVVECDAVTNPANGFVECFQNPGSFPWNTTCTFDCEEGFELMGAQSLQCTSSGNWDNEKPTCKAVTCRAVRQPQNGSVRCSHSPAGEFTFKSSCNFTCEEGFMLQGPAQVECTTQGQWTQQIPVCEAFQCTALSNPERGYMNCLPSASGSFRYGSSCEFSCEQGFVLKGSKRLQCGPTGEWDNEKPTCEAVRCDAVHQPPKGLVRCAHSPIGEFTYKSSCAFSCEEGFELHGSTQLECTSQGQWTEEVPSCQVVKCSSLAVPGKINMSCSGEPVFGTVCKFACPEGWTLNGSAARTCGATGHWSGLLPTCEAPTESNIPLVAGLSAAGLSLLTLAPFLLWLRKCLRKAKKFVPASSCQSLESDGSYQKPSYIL

Cc1cc(Cl)ccc1OC(C)C(=O)O (stereo not drawn)
inactive: all assays above

OC(Cc1ccccc1Cl)(Cn1[nH]cnc1=S)C1(Cl)CC1 (stereo not drawn)
active: [1] 16.9 µM | [5] 20 µM | [10] 24.6 µM | [11] 11.1 µM | [16] 20 µM | [17] 20 µM | [18] 14.1 µM
not listed: [13]
inactive: all other assays above

Oc1cc(Cl)c(Cl)cc1Cl
active: [2] 20 µM | [5] 14.1 µM | [6] 34.1 µM | [7] 32.3 µM | [8] 25.7 µM | [9] 32.6 µM | [10] 30.2 µM | [12] 20 µM | [15] 32 µM | [16] 26.8 µM | [17] 24.8 µM | [18] 20 µM | [19] 32.2 µM | [20] 26.5 µM
inactive: [1] | [3] | [4] | [11] | [13] | [14]

c1ccc2sc(SNC3CCCCC3)nc2c1
active: [9] 30.2 µM | [14] 30.5 µM
not listed: [13]
inactive: all other assays above

Oc1c(Cl)cc(Cl)cc1Cl
active: [17] 13.3 µM
inactive: all other assays above

O=[N+]([O-])c1cccc2ccccc12
inactive: all assays above

Reference: PubChem BioAssay (EPA / NIEHS)
